Measured values: PubChem BioAssay

assay: small-molecule binders of probe aLefty1, primary screen, biochemical, small-molecule microarray, 635/667 nm fluorescence (AID 1153); conditions: higher = more signal;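 also: score merges spot fluorescence with signal-to-noise ratio from the scanned slide images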

Question: Which composite z-score does the source give for `CC1CC/C=C\[C@H]2OC34C=CCN(Cc5ccccc5)C(=O)[C@H]3N(CCCCCO)C(=O)[C@@H]4C2C(=O)O1` (stereo partly specified) here?
Answer: Its composite z-score is -0.326.

Question: With `COCCOC(=O)N1C(=O)[C@@]2(c3cc(C#CCNC(N)=O)ccc31)[C@H](C(=O)N1CCc3cc(OC)c(OC)cc3C1)[C@H]1C(=O)O[C@H](c3ccccc3)[C@H](c3ccccc3)N1[C@@H]2c1ccc(OCCO)cc1` as the molecule, how does the composite z-score read?
Answer: The composite z-score was -0.361.

Question: With `O=C1OCCC/C=C\[C@H]2OC34C=CCN(Cn5nnc6ccccc65)C(=O)[C@H]3N(CCCCCO)C(=O)[C@@H]4C12` (stereo partly specified) as the molecule, how does the composite z-score read?
Answer: The composite z-score was 0.278.

Question: With `O=C(O)[C@@]1(Cc2ccccc2)N=C(c2ccc(OCCCO)cc2)O[C@H]1c1ccccc1` as the molecule, how does the composite z-score read?
Answer: Its composite z-score is -0.251.

Question: For `Cc1ccc(S[C@]2(C(=O)NC3CC3)CC(=O)N(C3CCCCC3)[C@@H]2c2ccc(CO)cc2I)cc1`, which composite z-score is on record?
Answer: Its composite z-score is 0.112.

Question: Which composite z-score does the source give for `O=C/C=C/c1ccc2c(c1)OCO2` here?
Answer: Its composite z-score is -0.205.

Question: With `CC(C)(C)OC(=O)CC[C@@]1(C(=O)O)N=C(c2ccc(OCCCO)cc2)O[C@@H]1c1ccccc1N=[N+]=[N-]` as the molecule, how does the composite z-score read?
Answer: The composite z-score was 0.266.

Question: For `COCCOC(=O)N1C(=O)[C@@]2(c3cc(C#CCC(C(=O)OC)C(=O)OC)ccc31)[C@H](C(=O)N1CCN(c3ncccn3)CC1)[C@H]1C(=O)O[C@H](c3ccccc3)[C@H](c3ccccc3)N1[C@@H]2c1ccc(OCCO)cc1`, which composite z-score is on record?
Answer: Its composite z-score is -0.0511.

Question: With `COCCOC(=O)N1C(=O)[C@@]2(c3cc(C#CCC(C(=O)OC)C(=O)OC)ccc31)[C@H](c1ccc(O)cc1)N1[C@H](c3ccccc3)[C@H](c3ccccc3)OC(=O)[C@H]1[C@@H]2C(N)=O` as the molecule, how does the composite z-score read?
Answer: Its composite z-score is 0.245.

Question: Which composite z-score does the source give for `C=CCOC(=O)[C@@H]1[C@H]2C(=O)O[C@H](c3ccccc3)[C@H](c3ccccc3)N2[C@H](c2ccc(OCCOC(=O)[C@@H]3C[C@@H]4C(=O)NCC(=O)N4[C@@H]3c3cccc(OCCO)c3)cc2)[C@@]12C(=O)Nc1ccc(I)cc12` here?
Answer: The composite z-score was 0.42.

Question: For `C#CCN(C(/C=C/c1ccccc1)CO)C(C(=O)O)c1ccccc1` (stereo unspecified), which composite z-score is on record?
Answer: Its composite z-score is -0.319.

Question: For `COC(=O)[C@@]1(Cc2ccc(F)cc2)[C@H]2c3cc(C(=O)N4CCCC4)n(Cc4cccc5ccccc45)c3C[C@H]2CN1C(=O)c1ccccc1`, which composite z-score is on record?
Answer: Its composite z-score is 0.342.

Question: Which composite z-score does the source give for `CC(C)CNC(=O)[C@@H]1c2ccccc2C(=O)N(Cc2cc(C(F)(F)F)cc(C(F)(F)F)c2)[C@H]1c1ccc(CO)cc1` here?
Answer: The composite z-score was 0.197.

Question: With `COc1cc2c(cc1OC)CN(C(=O)[C@@H]1[C@H]3C(=O)O[C@H](c4ccccc4)[C@H](c4ccccc4)N3[C@H](c3ccccc3OCCO)[C@@]13C(=O)Nc1ccc(C#CCNC(N)=O)cc13)CC2` as the molecule, how does the composite z-score read?
Answer: The composite z-score was 0.882.

Question: Which composite z-score does the source give for `COC(=O)c1ccc(C(O)C2C=CC3C(=O)N(c4ccccc4)C(=O)C3N2Nc2ccc(C#N)cc2)o1` (stereo unspecified) here?
Answer: The composite z-score was 0.117.

Question: For `CC(=O)NCCCC[C@@H]1NC(=O)[C@@H]2C[C@H](C(=O)NCCCCCCNC(=O)CS)[C@H](c3ccc(O)cc3)N2C1=O`, which composite z-score is on record?
Answer: The composite z-score was 0.0494.

Question: Which composite z-score does the source give for `O=c1cccc(C=Cc2ccccc2)o1` here?
Answer: Its composite z-score is -0.29.

Question: For `COc1ccc([Si](C)(C)[C@@H]2[C@@H](CC(=O)N3CCC[C@H]3CO)O[C@]3(C(=O)N(C)c4c(Br)cc(C)cc43)[C@H]2C)cc1`, which composite z-score is on record?
Answer: The composite z-score was -0.251.

Question: With `CC(C)N1C(=O)[C@@]2(c3ccc([N+](=O)[O-])cc3)CC(=O)N(CC34CC5CC(CC(C5)C3)C4)[C@@H]2c2ccc(CO)cc21` as the molecule, how does the composite z-score read?
Answer: The composite z-score was 1.04.

Question: For `COC(=O)[C@@]1(Cc2ccccc2)N=C(c2ccc(OCCCO)cc2)O[C@H]1c1ccccc1N=[N+]=[N-]`, which composite z-score is on record?
Answer: The composite z-score was 0.129.

Question: With `N#Cc1ccc(NN2C(C(O)c3ccc([N+](=O)[O-])cc3)C=CC3C(=O)N(c4ccccc4)C(=O)C32)cc1` (stereo unspecified) as the molecule, how does the composite z-score read?
Answer: The composite z-score was 0.0927.

Question: With `[N-]=[N+]=Nc1ccccc1[C@@H]1OC(c2ccc(OCCCO)cc2)=N[C@]1(CCS(=O)(=O)c1ccccc1)C(=O)N1CCOCC1` as the molecule, how does the composite z-score read?
Answer: The composite z-score was 0.701.

Question: For `O=C(O)[C@H]1C[C@H]2C(=O)NCC(=O)N2[C@H]1c1ccc(O)cc1`, which composite z-score is on record?
Answer: Its composite z-score is -0.0171.

Question: Which composite z-score does the source give for `O=c1cccc(CCc2ccccc2)o1` here?
Answer: The composite z-score was -0.15.

Question: With `CCN(CC)c1ccc(N2CC=CC34O[C@@H]5C=CCCOC(=O)C5[C@H]3C(=O)N(CCCCCO)[C@@H]4C2=O)cc1` (stereo partly specified) as the molecule, how does the composite z-score read?
Answer: Its composite z-score is 0.0391.

Question: For `COCCCNC(=O)[C@@]1(c2ccc([N+](=O)[O-])cc2)CC(=O)N(CC23CC4CC(CC(C4)C2)C3)[C@@H]1c1ccc(CO)cc1`, which composite z-score is on record?
Answer: Its composite z-score is 0.616.

Question: For `[N-]=[N+]=NCc1ccccc1C[C@]1(C(=O)NCC(O)CO)N=C(c2ccc(OCCCO)cc2)O[C@H]1c1ccccc1N=[N+]=[N-]` (stereo partly specified), which composite z-score is on record?
Answer: The composite z-score was 0.12.

Question: With `[N-]=[N+]=NCc1ccccc1[C@@H]1OC(c2ccc(OCCCO)cc2)=N[C@]1(Cc1ccccc1N=[N+]=[N-])C(=O)NCc1ccccc1` as the molecule, how does the composite z-score read?
Answer: The composite z-score was 0.639.

Question: Which composite z-score does the source give for `O=C1OCC=C[C@H]2OC34C=CCN(c5ccc(Cl)cc5)C(=O)[C@H]3N(CCCCCCO)C(=O)[C@@H]4[C@@H]12` (stereo partly specified) here?
Answer: Its composite z-score is 0.135.

Question: Which composite z-score does the source give for `CC(C)C[C@@H]1NC(=O)[C@H]2C[C@@H](C(=O)NCCCCCNC(=O)CS)[C@@H](c3cccc(OCCO)c3)N2C1=O` here?
Answer: Its composite z-score is -0.0511.

Question: For `COC(=O)[C@@]1(Cc2ccccc2)[C@H]2c3cc(C(=O)N4CCCC4)n(Cc4ccc(C)o4)c3C[C@H]2CN1C(=O)c1ccccc1`, which composite z-score is on record?
Answer: The composite z-score was 0.198.

Question: Which composite z-score does the source give for `O=C1c2ccccc2[C@@]2(Cc3ccccc3N(Cc3ccccc3)C2=O)[C@H](c2ccc(CO)cc2)N1C1CCCCC1` here?
Answer: Its composite z-score is 0.0437.

Question: Which composite z-score does the source give for `COc1ccccc1CN1C(=O)c2ccccc2[C@@H](C(=O)NCCN2CCOCC2)[C@@H]1c1ccc(CO)cc1` here?
Answer: The composite z-score was -0.211.

Question: For `COc1cccc(C(=O)O[C@H]2CC[C@]3(C)C4=C(CCC3C2(C)C)[C@]2(C)CC[C@H]([C@H](C)CCCC(C)C)[C@@]2(C)CC4)c1` (stereo partly specified), which composite z-score is on record?
Answer: Its composite z-score is 0.0752.

Question: With `C[C@H]1NC(=O)[C@H](Cc2ccccc2)NC(=O)[C@@]23C(=O)N[C@@H](Cc4ccccc4)C2[C@H](C)[C@@]2(C)O[C@H]2C3/C=C/C/C=C\CNC1=O` (stereo partly specified) as the molecule, how does the composite z-score read?
Answer: Its composite z-score is -0.193.

Question: For `CS(=O)(=O)CCOC(=O)C1=CC(CCCO)=CC(c2cccs2)N(Cc2cc3c(cc2Br)OCO3)C=C1C(=O)OCCS(C)(=O)=O` (stereo unspecified), which composite z-score is on record?
Answer: Its composite z-score is -0.0767.
